Experimental data taken from the supplement of paper PMC11732987, “Enantioselective OTUD7B fragment discovery through chemoproteomics screening and high-throughput optimisation” (Communications Chemistry, 2025).
A number with no mark means an inactive call.

Legend:
Experiment in all cases: log2 ratio of Biotin-Ahx-Ub-VS probe labelling (fragment/DMSO); higher = less target engagement (more negative = stronger competition), active = hit call of the paper (q ≤ 0.05, log2 ratio ≤ -1)
Details in all cases: compound concentration: 200 uM; treatment time: 3 h
[1] = molecular target: UniProt O00507
UniProt O00507, sequence (O00507 whole entry, the tested form may be a part): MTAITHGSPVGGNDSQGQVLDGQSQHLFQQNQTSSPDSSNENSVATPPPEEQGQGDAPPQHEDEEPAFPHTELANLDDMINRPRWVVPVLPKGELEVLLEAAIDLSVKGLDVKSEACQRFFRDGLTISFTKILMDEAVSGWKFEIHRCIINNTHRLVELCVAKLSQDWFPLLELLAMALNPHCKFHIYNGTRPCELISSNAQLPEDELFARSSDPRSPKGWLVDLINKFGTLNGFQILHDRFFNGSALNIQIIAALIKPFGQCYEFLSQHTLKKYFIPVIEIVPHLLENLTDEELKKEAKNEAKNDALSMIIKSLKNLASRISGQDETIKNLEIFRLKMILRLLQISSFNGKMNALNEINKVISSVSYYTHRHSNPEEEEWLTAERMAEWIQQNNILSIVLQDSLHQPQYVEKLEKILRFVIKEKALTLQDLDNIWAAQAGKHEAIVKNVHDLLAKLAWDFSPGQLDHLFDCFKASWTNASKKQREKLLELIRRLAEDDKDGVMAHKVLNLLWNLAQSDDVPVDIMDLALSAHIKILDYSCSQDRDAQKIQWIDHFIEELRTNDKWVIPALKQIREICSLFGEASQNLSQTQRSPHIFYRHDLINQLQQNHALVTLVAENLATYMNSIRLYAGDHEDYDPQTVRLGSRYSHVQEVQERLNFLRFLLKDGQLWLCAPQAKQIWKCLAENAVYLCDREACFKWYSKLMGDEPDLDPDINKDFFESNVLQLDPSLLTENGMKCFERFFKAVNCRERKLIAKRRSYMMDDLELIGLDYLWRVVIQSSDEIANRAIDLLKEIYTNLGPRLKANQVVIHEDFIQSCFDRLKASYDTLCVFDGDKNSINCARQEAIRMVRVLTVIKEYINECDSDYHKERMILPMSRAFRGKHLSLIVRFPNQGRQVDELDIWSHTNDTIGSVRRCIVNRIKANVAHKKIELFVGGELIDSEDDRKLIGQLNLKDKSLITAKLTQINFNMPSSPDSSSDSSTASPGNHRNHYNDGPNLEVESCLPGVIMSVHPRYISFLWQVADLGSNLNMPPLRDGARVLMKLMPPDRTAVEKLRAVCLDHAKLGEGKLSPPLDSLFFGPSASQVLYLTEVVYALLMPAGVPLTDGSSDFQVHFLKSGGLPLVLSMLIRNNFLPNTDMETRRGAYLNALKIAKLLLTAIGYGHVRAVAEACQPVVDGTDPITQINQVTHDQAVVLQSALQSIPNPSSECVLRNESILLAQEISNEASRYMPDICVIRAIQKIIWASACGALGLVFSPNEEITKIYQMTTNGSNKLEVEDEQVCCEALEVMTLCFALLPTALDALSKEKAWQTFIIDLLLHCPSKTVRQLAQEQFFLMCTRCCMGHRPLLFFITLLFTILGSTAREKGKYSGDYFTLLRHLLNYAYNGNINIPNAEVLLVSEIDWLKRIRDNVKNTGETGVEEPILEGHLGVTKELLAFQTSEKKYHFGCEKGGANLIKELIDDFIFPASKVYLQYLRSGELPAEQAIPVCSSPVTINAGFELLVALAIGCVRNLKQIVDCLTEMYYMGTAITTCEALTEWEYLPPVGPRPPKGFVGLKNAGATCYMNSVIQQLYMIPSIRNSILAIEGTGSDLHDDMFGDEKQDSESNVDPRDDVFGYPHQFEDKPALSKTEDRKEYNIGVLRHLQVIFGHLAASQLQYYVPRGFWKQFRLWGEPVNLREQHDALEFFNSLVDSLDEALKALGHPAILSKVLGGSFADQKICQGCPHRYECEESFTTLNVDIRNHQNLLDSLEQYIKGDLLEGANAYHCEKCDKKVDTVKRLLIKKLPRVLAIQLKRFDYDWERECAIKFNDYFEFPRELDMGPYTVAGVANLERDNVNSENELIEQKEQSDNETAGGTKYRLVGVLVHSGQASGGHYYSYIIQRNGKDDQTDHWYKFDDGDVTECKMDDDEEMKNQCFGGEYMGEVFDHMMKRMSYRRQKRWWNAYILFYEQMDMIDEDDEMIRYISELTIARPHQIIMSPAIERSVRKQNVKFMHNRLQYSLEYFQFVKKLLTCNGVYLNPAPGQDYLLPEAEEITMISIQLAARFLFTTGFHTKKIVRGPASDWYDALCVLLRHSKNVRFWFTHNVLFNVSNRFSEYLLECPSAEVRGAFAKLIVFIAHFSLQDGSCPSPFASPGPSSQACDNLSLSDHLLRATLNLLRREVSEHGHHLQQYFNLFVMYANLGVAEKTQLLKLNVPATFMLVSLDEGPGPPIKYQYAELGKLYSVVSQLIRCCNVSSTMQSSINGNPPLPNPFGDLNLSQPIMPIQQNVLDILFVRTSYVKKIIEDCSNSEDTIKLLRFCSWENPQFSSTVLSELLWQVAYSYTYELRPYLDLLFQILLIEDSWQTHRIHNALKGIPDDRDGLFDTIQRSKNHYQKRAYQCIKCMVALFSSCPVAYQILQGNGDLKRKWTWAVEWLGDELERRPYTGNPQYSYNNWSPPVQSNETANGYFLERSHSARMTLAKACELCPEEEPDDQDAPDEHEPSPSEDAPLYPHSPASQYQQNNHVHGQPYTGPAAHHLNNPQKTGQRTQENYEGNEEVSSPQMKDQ
In short: (§1)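 Triplicate samples of HEK293T lysate, 495 µg each, received fragment at 200 µM or vehicle for 3 h, followed by Biotin-Ahx-Ub-VS (0.5 µM final) for 1 h. After NeutrAvidin enrichment of labelled DUBs and LysC/trypsin digestion, peptides were run by diaPASEF LC-MS/MS. The values are average log2 fragment/vehicle ratios from global-median-normalised Spectronaut label-free quantities, tested by unpaired t-test on proteins having ≥2 unique peptides.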

[2] = molecular target: UniProt P51784
UniProt P51784, sequence (P51784 whole entry): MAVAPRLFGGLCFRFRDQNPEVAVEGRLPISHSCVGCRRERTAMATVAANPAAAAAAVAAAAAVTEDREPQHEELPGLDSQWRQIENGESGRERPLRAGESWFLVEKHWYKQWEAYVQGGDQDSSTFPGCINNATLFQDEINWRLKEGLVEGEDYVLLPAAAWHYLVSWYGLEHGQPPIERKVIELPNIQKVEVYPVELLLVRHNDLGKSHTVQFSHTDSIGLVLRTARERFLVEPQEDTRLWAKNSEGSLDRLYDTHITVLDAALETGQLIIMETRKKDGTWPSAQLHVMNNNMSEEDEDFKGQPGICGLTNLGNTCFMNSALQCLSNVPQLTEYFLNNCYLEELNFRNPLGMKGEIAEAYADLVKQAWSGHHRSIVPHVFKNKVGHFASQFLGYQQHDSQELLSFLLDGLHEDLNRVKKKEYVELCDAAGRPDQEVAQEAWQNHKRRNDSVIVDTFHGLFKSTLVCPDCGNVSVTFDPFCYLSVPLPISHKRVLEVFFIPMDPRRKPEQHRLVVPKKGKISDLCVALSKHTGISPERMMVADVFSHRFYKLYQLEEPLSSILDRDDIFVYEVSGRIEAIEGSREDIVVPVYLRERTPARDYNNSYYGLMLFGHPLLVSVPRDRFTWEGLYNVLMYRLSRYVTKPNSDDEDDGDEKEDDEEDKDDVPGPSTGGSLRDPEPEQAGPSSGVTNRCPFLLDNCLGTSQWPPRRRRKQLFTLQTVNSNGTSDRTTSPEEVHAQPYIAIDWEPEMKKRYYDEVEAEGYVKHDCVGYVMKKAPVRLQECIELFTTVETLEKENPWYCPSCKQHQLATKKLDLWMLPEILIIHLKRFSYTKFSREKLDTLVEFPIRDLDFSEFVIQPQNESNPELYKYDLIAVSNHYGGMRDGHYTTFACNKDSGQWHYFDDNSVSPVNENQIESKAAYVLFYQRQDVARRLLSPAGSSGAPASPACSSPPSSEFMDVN
In short: as §1

[3] = molecular target: T1, UniProt Q5T2D3
T1 sequence (whole entry): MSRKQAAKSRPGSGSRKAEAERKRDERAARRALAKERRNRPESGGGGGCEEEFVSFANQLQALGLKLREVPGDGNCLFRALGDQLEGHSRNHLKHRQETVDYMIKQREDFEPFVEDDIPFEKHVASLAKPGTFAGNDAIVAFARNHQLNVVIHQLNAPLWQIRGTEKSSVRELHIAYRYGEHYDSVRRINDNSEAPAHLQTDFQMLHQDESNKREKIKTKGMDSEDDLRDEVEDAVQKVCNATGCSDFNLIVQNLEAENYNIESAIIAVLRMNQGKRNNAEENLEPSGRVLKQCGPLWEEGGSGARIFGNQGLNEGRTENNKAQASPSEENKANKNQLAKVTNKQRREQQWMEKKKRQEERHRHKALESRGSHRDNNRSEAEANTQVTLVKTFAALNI
In short: as §1

[4] = molecular target: T2, UniProt Q8TE49
T2 sequence (whole entry): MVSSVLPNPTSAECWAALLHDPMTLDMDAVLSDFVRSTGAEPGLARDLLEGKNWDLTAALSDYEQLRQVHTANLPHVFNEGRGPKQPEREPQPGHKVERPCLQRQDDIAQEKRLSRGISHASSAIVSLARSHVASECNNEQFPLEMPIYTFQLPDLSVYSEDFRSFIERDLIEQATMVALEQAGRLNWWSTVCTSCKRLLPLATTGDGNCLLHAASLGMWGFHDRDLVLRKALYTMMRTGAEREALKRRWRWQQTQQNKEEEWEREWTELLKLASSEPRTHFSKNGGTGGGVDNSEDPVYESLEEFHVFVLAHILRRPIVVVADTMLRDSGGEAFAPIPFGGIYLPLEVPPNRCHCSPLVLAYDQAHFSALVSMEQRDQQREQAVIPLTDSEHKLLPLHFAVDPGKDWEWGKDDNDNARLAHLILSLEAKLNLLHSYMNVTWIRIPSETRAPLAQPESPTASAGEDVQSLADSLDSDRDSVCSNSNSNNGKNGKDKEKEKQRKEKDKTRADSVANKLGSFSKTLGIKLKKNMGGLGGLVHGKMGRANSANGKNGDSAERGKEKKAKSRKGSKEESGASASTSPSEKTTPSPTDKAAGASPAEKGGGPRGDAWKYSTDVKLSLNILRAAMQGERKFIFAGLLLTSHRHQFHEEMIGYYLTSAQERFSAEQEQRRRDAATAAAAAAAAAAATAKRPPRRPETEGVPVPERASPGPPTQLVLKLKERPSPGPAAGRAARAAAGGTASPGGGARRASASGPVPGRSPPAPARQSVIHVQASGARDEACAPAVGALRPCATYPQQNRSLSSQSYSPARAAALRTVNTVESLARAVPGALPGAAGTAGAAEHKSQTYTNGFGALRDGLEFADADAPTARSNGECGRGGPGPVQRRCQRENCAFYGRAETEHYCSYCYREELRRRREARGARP
In short: as §1

[5] = molecular target: T3, UniProt Q9P2H5
T3 sequence (whole entry): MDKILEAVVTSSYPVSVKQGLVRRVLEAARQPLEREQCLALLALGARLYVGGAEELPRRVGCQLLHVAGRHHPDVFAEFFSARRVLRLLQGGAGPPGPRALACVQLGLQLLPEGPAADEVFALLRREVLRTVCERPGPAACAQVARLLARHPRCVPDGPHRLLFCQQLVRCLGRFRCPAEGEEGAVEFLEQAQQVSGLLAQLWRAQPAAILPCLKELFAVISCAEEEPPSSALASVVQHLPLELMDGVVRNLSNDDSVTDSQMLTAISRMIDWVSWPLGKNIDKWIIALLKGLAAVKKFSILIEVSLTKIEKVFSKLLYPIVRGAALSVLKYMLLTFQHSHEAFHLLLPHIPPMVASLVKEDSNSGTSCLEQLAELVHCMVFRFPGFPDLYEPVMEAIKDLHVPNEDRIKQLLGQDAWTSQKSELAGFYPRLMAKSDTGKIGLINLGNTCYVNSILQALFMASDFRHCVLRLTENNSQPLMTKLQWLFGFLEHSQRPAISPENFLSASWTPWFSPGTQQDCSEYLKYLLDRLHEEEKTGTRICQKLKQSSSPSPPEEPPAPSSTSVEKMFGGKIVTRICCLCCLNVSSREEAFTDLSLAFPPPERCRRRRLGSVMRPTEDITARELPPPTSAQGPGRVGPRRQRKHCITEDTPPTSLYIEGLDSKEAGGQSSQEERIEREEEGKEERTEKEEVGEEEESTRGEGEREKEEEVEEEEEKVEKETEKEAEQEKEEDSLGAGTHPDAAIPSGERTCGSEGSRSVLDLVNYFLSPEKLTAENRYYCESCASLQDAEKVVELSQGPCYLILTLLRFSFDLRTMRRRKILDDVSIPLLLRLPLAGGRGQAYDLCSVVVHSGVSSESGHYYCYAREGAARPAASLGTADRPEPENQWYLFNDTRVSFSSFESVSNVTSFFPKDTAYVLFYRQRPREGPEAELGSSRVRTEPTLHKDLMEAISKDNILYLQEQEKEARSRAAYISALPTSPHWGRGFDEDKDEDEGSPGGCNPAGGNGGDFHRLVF
In short: as §1

[6] = molecular target: T4, UniProt Q9UGI0
T4 sequence (whole entry): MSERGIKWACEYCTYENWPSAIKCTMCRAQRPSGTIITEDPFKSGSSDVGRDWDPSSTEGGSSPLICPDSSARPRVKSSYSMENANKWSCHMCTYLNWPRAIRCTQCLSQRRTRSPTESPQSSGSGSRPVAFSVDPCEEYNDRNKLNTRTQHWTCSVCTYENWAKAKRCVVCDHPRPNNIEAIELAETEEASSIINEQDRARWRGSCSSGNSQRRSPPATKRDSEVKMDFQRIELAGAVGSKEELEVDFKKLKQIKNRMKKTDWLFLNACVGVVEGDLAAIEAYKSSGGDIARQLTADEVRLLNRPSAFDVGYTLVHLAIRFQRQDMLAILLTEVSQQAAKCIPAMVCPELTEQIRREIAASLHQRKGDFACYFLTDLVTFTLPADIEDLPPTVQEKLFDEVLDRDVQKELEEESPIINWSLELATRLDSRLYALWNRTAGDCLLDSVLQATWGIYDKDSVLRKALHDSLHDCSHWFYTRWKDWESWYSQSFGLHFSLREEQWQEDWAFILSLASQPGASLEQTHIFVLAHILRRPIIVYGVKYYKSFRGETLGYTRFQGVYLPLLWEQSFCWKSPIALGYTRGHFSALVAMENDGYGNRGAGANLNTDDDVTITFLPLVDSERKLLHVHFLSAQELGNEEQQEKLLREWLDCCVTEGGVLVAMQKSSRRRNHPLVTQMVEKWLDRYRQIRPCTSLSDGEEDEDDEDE
In short: as §1

[7] = molecular target: T5, YOD1 (UniProt Q5VVQ6)
T5 sequence (whole entry): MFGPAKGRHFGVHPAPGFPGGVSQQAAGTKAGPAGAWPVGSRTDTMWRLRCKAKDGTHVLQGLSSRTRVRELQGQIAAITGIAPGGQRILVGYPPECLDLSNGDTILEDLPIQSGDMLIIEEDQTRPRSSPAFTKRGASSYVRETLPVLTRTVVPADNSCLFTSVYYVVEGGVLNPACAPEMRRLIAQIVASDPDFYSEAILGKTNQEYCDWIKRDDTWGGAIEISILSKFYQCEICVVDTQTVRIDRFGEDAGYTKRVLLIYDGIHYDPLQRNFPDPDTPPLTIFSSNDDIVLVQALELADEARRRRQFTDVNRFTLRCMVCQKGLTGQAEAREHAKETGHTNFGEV
In short: as §1

| Structure (SMILES) | log2 ratio of Biotin-Ahx-Ub-VS probe labelling [1] | log2 ratio of Biotin-Ahx-Ub-VS probe labelling [2] | log2 ratio of Biotin-Ahx-Ub-VS probe labelling [3] | log2 ratio of Biotin-Ahx-Ub-VS probe labelling [4] | log2 ratio of Biotin-Ahx-Ub-VS probe labelling [5] | log2 ratio of Biotin-Ahx-Ub-VS probe labelling [6] | log2 ratio of Biotin-Ahx-Ub-VS probe labelling [7] |
| --- | --- | --- | --- | --- | --- | --- | --- |
| Cc1ccc(-c2nnc(C)[nH]2)c(NC(=O)CCl)c1 | -0.0161 | 0.126 | -0.148 | -0.185 | 0.245 | -0.97 | -0.102 |
| CN(C)C(=O)c1ccc(CNC(=O)CCl)cc1 | 0.565 | 0.0173 | -0.167 | -0.516 | -0.0353 | -0.474 | 0.0763 |
| Cc1ccc(CN(CCO)C(=O)CCl)cc1 | -0.468 | -0.204 | -0.439 | -0.837 | -0.351 | -1.16 (active) | -0.163 |
| NS(=O)(=O)c1ccc(Cl)c(NC(=O)CCl)c1 | -0.168 | 0.0886 | -0.424 | -1.53 (active) | -0.0565 | -0.791 | -0.361 |
| O=C(CCl)NCc1ccc(N2CCOCC2)nc1 | -0.134 | -0.0382 | -0.374 | -0.316 | -0.162 | -0.475 | -0.207 |
| CCN(Cc1ccc(C#N)cc1F)C(=O)CCl | -0.396 | -0.331 | -0.313 | -0.525 | -0.207 | -1.27 (active) | -0.251 |
| Cl.O=C(CCl)N1CCN(Cc2ccccc2)CC1 | -0.496 | 0.0203 | -0.213 | -0.391 | 0.0502 | -0.536 | -0.381 |
| O=C(CCl)N1CCN(C(=O)Nc2ccccc2)CC1 | 0.452 | 0.16 | -0.132 | -0.337 | -0.158 | 0.0377 | 0.444 |
| O=C(CCl)Nc1cc2c(cc1Cl)OCCCO2 | 0.443 | 0.0196 | 0.0208 | -0.506 | -0.0168 | -0.0467 | 0.361 |
| C[C@@H](NC(=O)CCl)c1cccc(C#N)c1 | -0.38 | 0.045 | -0.157 | -0.912 | -0.136 | -0.111 | -0.0878 |
